AmpC inh detg: blocks E. coli AmpC beta-lactamase in detergent assay; AmpC hydrolysis of nitrocefin, absorbance 480 nm, 0.01% Triton; Potency, µM (titrated, usually from 114 µM), without a hit: top-dose activity change, negative = inhibition, actives largely listed as inhibitors; 370,000 tested, 0.041% active; AID 485294;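 also: 0% = no-compound wells and -100% = no-enzyme wells; nearly all actives have a fitted effect of over 25% in size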
Target sequence (P00811 whole entry, looked up): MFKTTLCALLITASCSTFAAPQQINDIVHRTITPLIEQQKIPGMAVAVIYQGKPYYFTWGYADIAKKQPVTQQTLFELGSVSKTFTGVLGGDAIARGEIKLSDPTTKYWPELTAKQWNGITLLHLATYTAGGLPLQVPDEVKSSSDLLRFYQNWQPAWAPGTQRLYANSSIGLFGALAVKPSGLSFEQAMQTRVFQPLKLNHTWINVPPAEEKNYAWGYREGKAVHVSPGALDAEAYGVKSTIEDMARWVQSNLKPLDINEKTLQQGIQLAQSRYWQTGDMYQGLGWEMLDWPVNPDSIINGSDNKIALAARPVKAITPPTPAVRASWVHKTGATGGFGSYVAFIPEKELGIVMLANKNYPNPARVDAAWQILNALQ
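20 mM phosphate pH 7.0 + 0.01% (detergent screen) or 0.0001% Triton X-100; 5.3 nM AmpC reagent; cpd preinc 15 min RT; nitrocefin (800 uM stock) to start; A480 q20 s × 4 min; Activity was normalised to no-enzyme and no-compound control wells.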
Sm TGR block: blocks Schistosoma mansoni thioredoxin glutathione reductase. Q962Y6. purified TGR, DTNB reduction, TNB absorbance 405 nm. Potency, µM (highest dose often 114 µM), for inactives: at the top dose activity change, negative = inhibition, actives largely listed as inhibitors. 360,000 tested, 3% active; also: nearly all actives have a fitted effect of over 60% in size
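TGR 20 nM + NADPH 100 uM (dispensed conc.), cpd preinc 15 min RT; start with NADPH (500 uM addition) then DTNB (15 mM addition). Kinetic TNB absorbance, 405 nm filter. Four-parameter Hill fit across titration.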
AmpC no deterg: blocks E. coli AmpC beta-lactamase in detergent-free assay; AmpC nitrocefin hydrolysis, absorbance 480 nm, 0.0001% Triton; AID 485341; 330,000 tested, 0.52% active; Potency, µM (series often up to 57.1 µM), for inactives: at the highest dose activity change, negative = inhibition, most hits filed as inhibitors;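 also: plate controls were no compound for no effect and no enzyme for full effect; nearly all actives have a fitted effect of over 20% in size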
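AmpC (5.3 nM in the dispensed reagent) in 20 mM phosphate pH 7.0 with 0.01% (detergent screen) or 0.0001% Triton X-100 was preincubated with compounds for 15 min at room temperature. Nitrocefin was then added from an 800 uM solution, and hydrolysis was followed at 480 nm.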
* marks the source's active call; other numbers are inactive results; ? = inconclusive; . = no result shown. A selection: hits, their analogues and other compounds. The true share with any hit is near 3.3%. Calls follow the shape of the dose curve; as a rule, active = well fitted curve in the direction sought with a large enough effect; inconclusive = small, poorly fitted or top-dose-only effect, or another doubt; inactive = no such curve, though single readings can be large; an effect the other way counts as inactive or inconclusive. Unless noted, % is scaled to controls: 0 for no effect and ±100 for the full control effect; potency is read from the fitted curve at half-maximal effect.

SMILES	AmpC inh detg	Sm TGR block	AmpC no deterg
CCSc1nnc(NC(=O)CSc2sc3c(O)cc(=O)[nH]c3c2C#N)s1	3.0%	-25.8%	?
CCN1CCN(C(=O)CS(=O)Cc2nc(-c3cccc(C)c3)oc2C)CC1 (configuration not stated)	-9.6%	39.8µM*	16.5%
COc1ccc(CNS(=O)(=O)c2ccc(-c3ccc(=O)[nH]n3)o2)cc1	-0.4%	89.1µM*	-10.3%
CCOC(=O)c1c(C)oc2nc(C)nc(N3CCN(c4cccc(C(F)(F)F)c4)CC3)c12	25.5%	31.2%	.
COc1cccc(-c2nc(SCC(=O)NCC3CCCO3)c(-c3ccc(Cl)cc3)[nH]2)c1 (configuration not stated)	6.0%	-0.3%	.
CCc1ccccc1NC(=O)Cn1c(C(=O)OC)cc2oc(C)cc21	-3.9%	-15.5%	.
Cc1cc(C(C2C(=O)CC(C)(C)CC2=O)C2C(=O)CC(C)(C)CC2=O)cc(C)c1OC(F)F	-9.3%	31.6µM*	-31.0%
Cc1nnsc1C(=O)NNc1ccc(C(C)(C)C)cc1	6.6%	35.5µM*	-31.1%
COc1ccccc1NC(=O)c1ccc(COc2ccccc2OC)o1	-12.4%	1.7%	-3.4%
O=C(Nc1ccccc1NC(=O)c1csnn1)c1csnn1	2.3%	-2.8%	-14.4%
CCN(CC)c1ccc(C2C(C(N)=O)=C(C)Nc3ncnn32)cc1 (configuration not stated)	-5.3%	-2.9%	.
O=C(/C=C/c1ccc(Cl)c(Cl)c1)NCc1ccco1	-9.1%	-7.3%	-20.2%
COC(=O)COc1c(/C=C\c2nc(O)c([N+](=O)[O-])c(=O)[nH]2)cccc1OC	-8.5%	?	-4.1%
CCOc1ccc(-c2nnc(SCC(=O)c3ccc(F)cc3)n2-c2ccccc2)cc1	0.8%	19.0%	.
COc1cc(OC)c(C#N)c(S(=O)(=O)Cc2ccccc2)c1	3.0%	0.0%	-26.7%
CC1CCN(C(=O)/C(=C\c2ccco2)NC(=O)c2ccccc2)CC1	2.8%	-35.2%	-8.0%
COc1cc(/C=N/NC(=O)CCOc2ccccc2C)cc(Br)c1O	0.5%	-17.0%	22.4µM*
CCc1c(O)nc(SCC(=O)Nc2ccccc2)n(-c2ccccc2)c1=O	?	-8.5%	-23.6%
CNC(=O)c1ccc2nc(Cc3ccccc3)oc2c1	22.9%	0.8%	.
CCn1c(C(=O)N2CCCC(C(=O)N3CCN(c4ccccc4)CC3)C2)cc2sccc21 (configuration not stated)	-0.5%	-8.3%	.
N#Cc1nc(-c2ccco2)oc1N1CCc2ccccc2C1	0.3%	50.1µM*	-44.2%
COc1ccc(N2C3=C(CC4=C2CCCC4=O)C(=O)CCC3)cc1	-4.0%	39.8µM*	-43.1%
C(=N\Nc1ccc2nncn2n1)/c1ccco1	4.0%	-2.2%	-12.4%
COc1cc(/C=C/C(=O)O)cc(S(=O)(=O)NCCO)c1OC	0.7%	-10.9%	-15.4%
CC(C)c1ccc(NS(=O)(=O)c2ccc3[nH]c(=O)ccc3c2)cc1	-2.6%	-4.0%	.
SMILES	AmpC inh detg	Sm TGR block	AmpC no deterg
COc1ccc(N(Cc2cc(=O)[nH]c3ccccc23)C(=O)c2ccco2)cc1	?	31.6µM*	-3.1%
CC(/C=C/c1ccco1)=N/NC(=O)Cc1cccs1	-3.1%	25.1µM*	-18.2%
CCc1ccc(S(=O)(=O)NCCc2cn3ccsc3n2)cc1	-2.2%	-6.2%	.
O=C1CC(N2CCN(Cc3ccc4c(c3)OCO4)CC2)C(=O)N1c1cccc(Cl)c1 (configuration not stated)	?	50.1µM*	14.6%
C=C1c2cccc(O)c2C(=O)C2C(=O)[C@]3(O)C(=O)C(C(N)=O)C(=O)[C@@H](N(C)C)[C@@H]3[C@@H](O)[C@H]12 (some centres not stated)	.	.	8.91µM*
CCC(C)NC(=O)CSc1nc2cc3c(cc2c(=O)n1CCCCCC(=O)NCc1ccc2c(c1)OCO2)OCO3 (configuration not stated)	6.5%	47.0%	.
CCCN(CCC)C(=O)Cn1c(=O)n(Cc2ccc(C(=O)NCCc3ccc(Cl)cc3)cc2)c(=O)c2ccccc21	3.3%	-7.0%	.
CC(C)(C)C(=O)Nc1cccc(C(=O)OCc2cc(=O)n3nc(C4CCCCC4)sc3n2)c1	11.1%	3.2%	.
CN(CC(=O)Nc1ccccc1C(F)(F)F)C(=O)c1cc(Cl)nc2ccccc12	1.0%	-3.0%	-21.7%
CC(C(=O)NC1C(=O)N2C(C(=O)O)=C(CSc3nnnn3C)CSC12)n1cc(Cl)cn1 (configuration not stated)	-1.7%	?	-21.0%
Cc1ccc(C(=O)N/N=C/c2cccc(OC(=O)/C=C/c3ccco3)c2)cn1	6.2%	?	-5.7%
COC(=O)c1ccc2c(c1)N(Cc1ccccc1)C(=O)c1ccccc1S2(=O)=O	5.9%	4.1%	.
Cc1ccccc1C(=O)NC(=S)Nc1ccc(N2CCOCC2)cc1	-0.7%	?	-13.2%
O=C(/C=C\N1CCOCC1)c1ccc(Br)cc1	-11.6%	15.8µM*	-39.8%
Cc1nn(CC(=O)NCC(C)c2ccccc2)c(=O)c2cc3ccccc3n12 (configuration not stated)	-2.9%	-1.4%	.
O=C1ON=C(c2ccccc2)/C1=C/c1ccc(O)cc1	?	?	-12.6%
CCNc1c([N+](=O)[O-])ncn1C	4.6%	4.1%	1.6%
O=C1CC(N2CCN(Cc3ccc4c(c3)OCO4)CC2)C(=O)N1Cc1ccc(N2CCCC2=O)cc1 (configuration not stated)	-8.9%	-25.7%	35.2%
CCc1ccc(C(=O)c2cn(CC(=O)Nc3ccc4c(c3)OCCO4)c3ccc(C)cc3c2=O)cc1	-2.6%	-1.9%	.
COc1ccc(-n2c(SCC(=O)Nc3nnc(C)s3)nc3c([nH]c4ccccc43)c2=O)cc1	4.9%	6.0%	.
Cc1ccc(C(=O)CCNc2cccc(Br)c2)o1	?	56.2µM*	-17.6%
COc1cc(SC)ccc1C(=O)N1CCN(c2ccccc2F)CC1	5.0%	.	26.2%
CCn1c(SCC(=O)c2ccc3ccccc3c2)nnc1-c1ccco1	3.5%	31.6µM*	-13.5%
CC(C)(C)c1ccc(OCCOCCn2c(-c3ccc(Cl)cc3)nc3ccccc3c2=O)cc1	-5.1%	-7.9%	.
CC(=O)CC1OC(=O)C(Br)=C1NCc1ccccc1 (configuration not stated)	-15.9%	3.55µM*	-14.6%
SMILES	AmpC inh detg	Sm TGR block	AmpC no deterg
CN(C)S(=O)(=O)c1cc(NC(=O)CSc2nn(-c3ccc(Cl)cc3)c(=S)s2)ccc1Cl	?	-2.3%	14.1µM*
CCc1cccc(NC(=O)Cn2c(C(=O)OC)cc3sc(Cl)cc32)c1	15.9%	3.6%	.
Cc1ccccc1C(c1c(C)n(C)n(-c2ccccc2)c1=O)c1c(C)n(C)n(-c2ccccc2)c1=O	10.6%	7.3%	.
Nc1nc(Cl)nc(N(c2ccccc2)c2ccccc2)n1	-7.9%	-8.4%	-23.9%
CN(NC(=O)/C=C/C(=O)O)c1ncc(C(F)(F)F)cc1Cl	6.3%	20µM*	-29.0%
CCC(C(=O)NC1CCCC1)N(C(=O)Cn1nnc(-c2ccc(C)o2)n1)C(C)(C)C (configuration not stated)	?	-35.9%	43.1%
Cc1ccc(S(=O)(=O)Nc2nc3ccccc3nc2NCc2ccco2)cc1	-10.1%	12.6µM*	-36.0%

Screens deposited in PubChem by National Center for Advancing Translational Sciences (NCATS).
